Assay outcomes as filed in PubChem BioAssay.
Sampled rows, rich in hits. Any-hit rate of the full collection: about 8.9%.
WNV protease inh: WNV NS2B-NS3 proteinase inhibition; WNV NS2B-NS3 protease, fluorogenic substrate Ex360/Em465; active compounds read low; z-score (no concentration beside the values); AID 577; 0.18% of 65,000 active; in the data active = z-score below about -3
Target sequence (P06935 1371-1501 limits assumed): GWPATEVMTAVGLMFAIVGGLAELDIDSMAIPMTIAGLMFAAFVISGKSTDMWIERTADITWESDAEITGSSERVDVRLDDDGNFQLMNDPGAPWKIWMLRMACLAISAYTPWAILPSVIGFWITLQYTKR
Target sequence (P06935 1502-1679 limits assumed): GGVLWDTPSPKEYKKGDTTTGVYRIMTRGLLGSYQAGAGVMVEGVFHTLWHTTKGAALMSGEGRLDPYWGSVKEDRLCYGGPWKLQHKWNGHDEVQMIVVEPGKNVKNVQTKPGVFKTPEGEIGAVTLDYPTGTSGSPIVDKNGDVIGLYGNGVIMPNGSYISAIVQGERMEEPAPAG
M1 antag: antagonists of rat M1 muscarinic receptor; P08482; CHO-M1 cells, Fluo-4 calcium, ACh EC80 antagonist mode; active compounds read low; B-score at 10 µM; 3.4% of 64,000 active; AID 628;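 active = calcium fluorescence response, raw or row-and-column corrected B-score, differing from the plate sample mean either way at a set confidence level, mostly lower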
D1 mod: allosteric modulators of human D1 dopamine receptor; P21728; 5.9% of 58,000 active; B-score at 10 µM; HEK293 D1, CRE-luciferase, dopamine EC30 potentiation; actives deviate in either direction;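 active = luminescence count or its row- and column-corrected plate score outside the 99.7% band of the plate's sample wells, on either side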
M1 ag: agonists of M1 muscarinic receptor; CHO-M1 cells, Fluo-4 calcium fluorescence, agonist mode; active compounds read high; B-score at 10 µM; 3% of 64,000 active;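 active = fluorescence rise, raw or as B-score row- and column-corrected plate score, outside the 99.7% band of its plate's samples, either direction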
mHtt clearance: compounds clearing mutant huntingtin protein; 0.42% of 47,000 active; inhibition, % at 1.5 µM; HeLa Exon1htt(103Q)mCFP, aggregate imaging; zero = plate's median compound well; AID 853;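 active = inhibition of aggregate fluorescence above about 70%, also judged a hit by eye on the cell image, limit read from the data, passing the limit was not always enough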;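 also: cells exposed to compound for three days before fixation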
* hit, by the source's call.

For CC(C)OC(=O)CSc1nc(-c2ccc(F)cc2)cc(C(F)(F)F)n1 the results were mHtt clearance 38.
For C=CCn1c(N)c(C(=O)NCc2cccnc2)sc1=S the results were WNV protease inh 0.25, M1 antag -0.061, D1 mod 1.1 and M1 ag -0.17.
CCOC(=O)c1ccc(CNC(=O)Cn2nnc(-c3ccc(C)cc3)n2)o1 was read as WNV protease inh 0.73, M1 antag -0.24, D1 mod 0.51, M1 ag -0.62 and mHtt clearance -14.
For COc1ccccc1CC(=O)Nc1ccc(O)cc1C(=O)O the results were WNV protease inh 0.66, M1 antag -0.012, D1 mod 0.019, M1 ag 0.3 and mHtt clearance -65.
`Cc1oc(-c2ccc(Cl)cc2)nc1CN1CCC(C(=O)N2CCN(Cc3ccccc3)CC2)CC1` gave WNV protease inh -1.9, M1 antag -1.8, D1 mod 0.32 and M1 ag 2.
For COc1ccc(Nc2ccc3c(c2)=NC2(CCCCC2)[N+]=3[O-])cc1 the results were WNV protease inh 1.3, M1 antag -2.4, D1 mod -2.7* and M1 ag -0.13.
Screening CC(C)CCN1CC(C(=O)NCc2ccc(F)cc2)CC1=O (stereo not given) returned WNV protease inh -4*, M1 antag 0.061, D1 mod 0.61 and M1 ag -0.47.
Screening CCOC(=O)c1cc2c(=O)n3cccc(C)c3nc2n(CCOC)c1=NC(=O)c1ccncc1 returned WNV protease inh -0.74, M1 antag 0.39, D1 mod -0.75, M1 ag -0.51 and mHtt clearance -97.
For COc1cc(C)nc(N2CCCC(C(=O)NC3CCC(C)CC3)C2)n1 (stereo not given) the results were WNV protease inh -0.03, M1 antag -16*, D1 mod -0.017 and M1 ag 1.1.
Screening Cc1oc2cc3c(C(=O)OCCN(C)C)c(C)oc3cc2c1C(=O)OCCN(C)C returned WNV protease inh -0.45, M1 antag 0.5, D1 mod -3.4* and M1 ag 0.86.
Screening CCOC(=O)CSc1nnc(-c2cccs2)n1-c1ccccc1 returned WNV protease inh -0.12, M1 antag 0, D1 mod 0.44, M1 ag -3 and mHtt clearance -6.
Cc1ccc(S(=O)(=O)n2nc(OC(=O)c3cccs3)cc2N)cc1 was read as WNV protease inh -6.4*, M1 antag -0.076, D1 mod -0.42, M1 ag -0.033 and mHtt clearance 64.
COCCNC(=O)CSCc1nc(-c2ccc(SC)cc2)oc1C was read as WNV protease inh 1.1, M1 antag 0.68, D1 mod -0.96, M1 ag -0.03 and mHtt clearance 10.
Screening Cn1c2ccccc2c2nn(-c3ccccc3)c(=O)cc21 returned WNV protease inh -3.5*, M1 antag -0.12 and M1 ag 0.26.
Cc1csc(NC(=O)c2cc3c(s2)CCC3)n1 was read as WNV protease inh 0.0095, M1 antag 0.016, D1 mod -5.6*, M1 ag 3.2 and mHtt clearance 15.
For O=C(COC(=O)Cn1cnc2ccccc21)NCCc1ccccc1 the results were WNV protease inh -0.38, M1 antag 0.56, D1 mod 0.54, M1 ag -0.052 and mHtt clearance -1.
CSc1nnc(-c2cnccn2)n1CCCN1CCCC1=O was read as WNV protease inh 0.52, M1 antag 0.091 and M1 ag 0.68.
`CCn1nnnc1NCc1cccn1C` gave WNV protease inh -0.78, M1 antag 0.26, D1 mod -0.16 and M1 ag 1.5.
`CCn1c(=S)sc2nc(C)sc21` gave WNV protease inh 0.95, M1 antag 0.19, D1 mod 13* and M1 ag 0.05.
Screening Cc1ccc2c(c1)[nH]c1c(N3CCN(Cc4ccc5c(c4)OCO5)CC3)ncnc12 returned WNV protease inh 1.2, M1 antag -2, D1 mod -2.6 and M1 ag 3.4*.
Screening CCOC(=O)CCc1c(C)nc2cc(-c3ccccc3OC)[nH]n2c1=O returned WNV protease inh 0.79, M1 antag 2.1* and M1 ag -0.053.
`CC(=O)c1ccc(N2CCC(c3cc(-c4ccc(Cl)cc4Cl)n[nH]3)CC2)c([N+](=O)[O-])c1` gave mHtt clearance -6.
For O=c1c2cc(N3CCOCC3)ccc2[nH]c(=S)n1CCCN1CCN(c2ccccc2F)CC1 the results were WNV protease inh -0.25, M1 antag 0.22, D1 mod -6.7* and M1 ag -0.74.
Screening CC(=O)Nc1nc2ccccc2n1Cc1ccccc1C returned WNV protease inh -0.54, M1 antag 0.0039, D1 mod 0.043, M1 ag 0.14 and mHtt clearance -3.
For COc1ccccc1NC(=O)CSc1nnnn1-c1ccc(C)cc1 the results were mHtt clearance 74*.
Cc1ccc(S(=O)(=O)n2nc(OC(=O)c3ccco3)cc2N)cc1 was read as WNV protease inh -5.3*, M1 antag 0.041, D1 mod -0.022 and M1 ag 1.
For Cc1ccccc1NC(=O)c1cnc2ccccn2c1=O the results were WNV protease inh 0.1, M1 antag 0.21, D1 mod -5.8*, M1 ag -1 and mHtt clearance -32.
`Cc1ccc(NS(=O)(=O)c2cc(C(=O)O)ccc2Cl)c(C)c1` gave WNV protease inh 0.12, M1 antag 0.11, D1 mod 0.13, M1 ag 0.77 and mHtt clearance 72*.
`CCOCCCN1CC(C(=O)NCCc2ccccc2)CC1=O` (stereo not given) gave WNV protease inh -1.3, M1 antag 2.2*, D1 mod 0.48, M1 ag 0.29 and mHtt clearance 6.
`CCOC(=O)c1nnn(-c2nonc2N)c1-c1ccccc1` gave WNV protease inh -0.66, M1 antag -0.24, D1 mod 9* and M1 ag -0.35.
Screening COc1ccccc1NC(=O)NCCCN1CCN(c2cccc(Cl)c2)CC1 returned WNV protease inh 0.9, M1 antag -0.29, D1 mod -4.2*, M1 ag -0.77 and mHtt clearance 15.
`Cc1cccc(NC(=O)C2CCCN(S(=O)(=O)c3cccc4cccnc34)C2)c1` (stereo not given) gave WNV protease inh -0.81, M1 antag -1.5, D1 mod 1.2 and M1 ag 1.1.
For CCOC(=O)C1C(=O)NC(SCC(N)=O)=C(C#N)C1c1ccccc1OCC (stereo not given) the results were WNV protease inh -0.65, M1 antag -0.037, D1 mod 0.31 and M1 ag -2.
For COC(=O)COc1nc(C)c(Br)c(OC)n1 the results were WNV protease inh -0.99, M1 antag 0.91, D1 mod 0.061, M1 ag 0.86 and mHtt clearance -34.
